Inhibition data for 96 molecules are collected here from PubChem BioAssay AID504329 (Southern Research Specialized Biocontainment Screening …, 2011).

The whole screen tested about 340,000 compounds, of which about 1,000 (0.29%) were called active. Rule as the data show it: inconclusive = inhibition above about 27% without an active follow-up result; inactive = below that. Not all results are given here. Potency and affinity values are given separately.

The experiment in a line: NS1A inhibition, H1N1 influenza, cell based functional assay (AID 504329). As to conditions: percent inhibition, at 12.5 µM, active compounds read high.
What is called inhibition is the relative decrease from the control value, in per cent. `Cc1cc(Nc2cccc(F)c2)n2c(n1)nc1ccccc12`: the inhibition is -4.78% (inactive).

In the case of `CC(Sc1nnc(C2CC2)n1C1CC1)C(=O)c1ccc(F)cc1` (stereo unspecified), the inhibition is -11.2% (inactive). The figure for `Clc1cccc(Cl)c1CSc1nnc([C@@H]2CCCN2)o1` is -1.85% (inactive). Under `CC(=O)N1CCN(C(=O)COC(=O)CNC(=O)c2ccccc2C)CC1` stands -1.13% (inactive). Under `Cc1ccc(CNCC(O)(c2ccccc2)c2ccc(Cl)cc2)cc1` (stereo unspecified) stands 6.37% (inactive); under `Cn1c(SCC(=O)N2CCCC2=O)nnc1-c1ccccc1F`, 6.14% (inactive); under `CCOC(=O)c1cc2c(C)n(-c3ccc(N(C)C)cc3)c(C)c2cc(C(=O)OCC)c1=O`, -3.74% (inactive). With `CN(C)c1ccc(C=c2c3ccccc3n3c2c2ccccc2[n+]3C)cc1`, the inhibition is 21% (inactive). The figure for `COc1cc(C=c2c3ccccc3n3c2cc(-c2ccccc2)[n+]3C)cc(OC)c1OC` is 6.14% (inactive).

For `CN(C)c1ccc(/C=C2\CCCc3c2nc2ccccc2c3C(=O)O)cc1`, the inhibition is 2.2% (inactive). Under `CN(C)c1ccc(/C=C/c2nc3ccccc3c(=O)n2-c2ccc(C(=O)O)cc2)cc1` stands -25.3% (inactive); under `CCOC(=O)c1cccc(NC(=O)c2ccc(N(C)C)cc2)c1`, 5.77% (inactive); under `C[n+]1c(-c2ccccc2)cc(-c2ccc(O)cc2)cc1-c1ccccc1`, -0.313% (inactive).

For the molecule `COc1ccc(C(=O)c2ccc(N(C)C)cc2)c2ccccc12`, the inhibition is 11.2% (inactive). The figure for `COc1ccc(C)cc1NS(=O)(=O)c1ccc2c(c1)N(C)CCO2` is 3.31% (inactive). Under `COC(=O)C1CN(C(=O)c2ccc(OC(F)F)cc2)c2ccccc2O1` (stereo unspecified) stands 8.47% (inactive); under `CN(CC(=O)Nc1ccccc1Cl)CC(=O)N1CCc2ccccc21`, -8.6% (inactive); under `CCOc1ccc(CC(=O)Nc2nccs2)cc1OCC`, -1.94% (inactive). The figure for `C=CCNc1nc(N)c([N+](=O)[O-])c(Nc2cccc(Cl)c2)n1` is 3.17% (inactive). As for `CC(C)=CC(=O)Nc1nnc(-c2ccccc2C)s1`, the inhibition was -8.76% (inactive). Under `O=C(CNCc1cccc(Cl)c1)N1CCc2ccccc2C1` stands -4.83% (inactive); under `O=C(CNCc1ccc(Cl)cc1)N1CCc2ccccc2C1`, -2.57% (inactive).

For the molecule `C/C(=N\Nc1nc2ccccc2s1)c1cccs1`, the inhibition was -10% (inactive).

For `Oc1ccccc1/C=N/Nc1nc2ccccc2o1`, the inhibition was 12% (inactive). Under `COc1cc(/C=N/Nc2nc3ccccc3o2)cc(OC)c1O` stands 1.3% (inactive). Consider `CN(C)c1ccc(/C=N/Nc2nc3ccccc3o2)cc1`, for which the inhibition was -0.4% (inactive).

With `CC(=NNc1nc2ccccc2s1)c1ccncn1`, the inhibition is 6.3% (inactive). Take `Cc1ccnc(Nc2nc3ccccc3o2)n1`: the inhibition was -3.68% (inactive). With `CCCN1CCC(N(C)CCc2ccc(OC)c(OC)c2)CC1`, the inhibition is -5.4% (inactive). Under `CCOC(=O)C1=C(C)N(C[C@@H]2CC[C@@H](Cc3ccc(-c4ccccc4)cc3)O2)C(=O)NC1c1ccc(Cl)cc1` (stereo partly specified) stands -4.34% (inactive). The figure for `Cc1cccc(C)c1NC(=O)COC(=O)COc1ccc2c(C)cc(=O)oc2c1` is 10.5% (inactive); for `COc1ccccc1-n1nnnc1SCC(=O)NCC1CCCO1` (stereo unspecified) it is -3.64% (inactive); for `Cc1cccc(NC(=S)N(CCCN2CCOCC2)Cc2cn(C)c3ccccc23)c1` it is 4.41% (inactive).

Take `CCOc1ccc2c(c1)-c1c(ssc1=S)C(C)(C)N2C(=O)CSC1=NCCS1`: the inhibition is 20% (inactive). Under `Cc1cc2c(cc1C)N(C(=O)CSC1=NCCS1)C(C)(C)c1ssc(=S)c1-2` stands 14.7% (inactive). The figure for `Cc1ccc2c(c1)-c1c(ssc1=S)C(C)(C)N2C(=O)CN1C(=O)c2ccccc2C1=O` is 28.5% (inactive). The figure for `CC1(C)c2ssc(=S)c2-c2ccccc2N1C(=O)c1ccco1` is 2.72% (inactive). As to `CCOC(=O)c1c(NC(=O)c2ccc(N3C(=O)[C@@H]4[C@H](C3=O)[C@H]3C=C[C@@H]4C3)cc2)sc2c1CCCC2`, the inhibition was -7.09% (inactive).

As for `CC(C)C(=O)Nc1ccc(NC(=S)NC(=O)c2ccccc2F)cc1`, the inhibition was 1.28% (inactive). Under `O=S(=O)(NCCc1cn2ccccc2n1)c1ccc2c(c1)CCCC2` stands 25.4% (inactive). As for `S=C(CN1CCCC1=S)NCCc1ccccc1`, the inhibition was -5.27% (inactive). Take `Cc1[nH]c2ccccc2c1CCNS(=O)(=O)c1ccc(S(N)(=O)=O)cc1`: the inhibition was 23.3% (inactive). The figure for `CN(Cc1ccc(Cl)c(Cl)c1)C(=O)c1ccccc1SCC(=O)N1CCCC1` is -4.06% (inactive); for `CN(C)Cc1c(C(=O)N/N=C/c2ccncc2)nnn1-c1nonc1N` it is 6.41% (inactive). Turning to `Cc1ccc(S(=O)(=O)N2[C@@H](c3cccc(C)c3)C(C(=O)O)=C[C@H]2CC2CCCC2)cc1`, the inhibition was 8.82% (inactive). Turning to `Cc1ccc(-n2nnnc2SCC(=O)Nc2ccccc2N2CCCCC2)cc1C`, the inhibition was -1.34% (inactive). The figure for `Cc1cc(C)nc(NC(N)=NCCc2ccccc2)n1` is -1.52% (inactive); for `CCCCSCCCNC(=O)C1CCC(CNS(=O)(=O)c2ccccc2)CC1` (stereo unspecified) it is -20% (inactive). Under `COc1ccc(NC2c3ccccc3C(=O)N2Cc2ccc3c(c2)OCO3)cc1` (stereo unspecified) stands 5.36% (inactive); under `COc1cc(NC2c3ccccc3C(=O)N2Cc2ccc3c(c2)OCO3)cc(OC)c1` (stereo unspecified), -1.58% (inactive); under `O=C(NCCN1CCCCC1)Nc1ccc(Br)cc1`, -24.7% (inactive). Under `N#Cc1cc(N2CCCCC2)c([N+](=O)[O-])cc1C#N` stands 9.08% (inactive); under `O=[N+]([O-])c1cc(F)c(N2CCCCC2)cc1N1CCOCC1`, 10.6% (inactive).

For the molecule `O=C(CSc1n[nH]c(=O)[nH]c1=O)Nc1ccccc1C(=O)c1ccccc1`, the inhibition is -9.72% (inactive).

Regarding `COC(=O)CCCCC1SCC2NC(=O)NC21` (stereo unspecified), the inhibition is 1.31% (inactive). The figure for `CCc1cccc(NC(=O)CCSCCC(=O)Nc2cccc(CC)c2)c1` is 14.8% (inactive); for `CCc1cccc(NC(=O)CCCN2C(=O)NC(C)(C)C2=O)c1` it is -6.41% (inactive); for `Cc1cccc(C)c1NC(=O)CCCCCC1NC(=O)NC1C` (stereo unspecified) it is 24.2% (inactive).

As for `Cc1ccc(NC(=O)CCC(=O)Nc2ccc(C)cc2)cc1`, the inhibition is 4.02% (inactive). On to `CCC(=O)Nc1ccc(F)c(Cl)c1`, for which the inhibition is -2.47% (inactive). Under `CCCCC(=O)Nc1ccc(F)c(Cl)c1` stands 0.54% (inactive); under `O=C(O)CCCCC1SCC2NC(=O)NC21` (stereo unspecified), 22.1% (inactive). The figure for `COc1ccc(C(C(=O)NC2CCCC2)N(CCN(C)C)C(=O)c2snc(C(N)=O)c2N)cc1` (stereo unspecified) is -6.89% (inactive).

For the molecule `O=C(Cc1ncc(C(F)(F)F)cc1Cl)NC1CC1`, the inhibition is -2.28% (inactive). On to `O=C(Cc1cccc(C(F)(F)F)c1)N1CCN(CC(=O)N2CCCC2)CC1`, for which the inhibition was -1.65% (inactive). Under `CCCNC(=O)CN(c1cccc(F)c1)S(C)(=O)=O` stands -3.24% (inactive); under `COC(CNC(=O)CN1CCN(Cc2ccccc2F)C1=O)OC`, -6.42% (inactive); under `COc1ccc(NC(=O)CN2CCN(CC(=O)Nc3ccc(F)cc3)CC2)c(OC)c1`, -6.91% (inactive). The figure for `O=C(COC(=O)c1ccc(O)cc1)NCC1COc2ccccc2O1` (stereo unspecified) is -6.24% (inactive). The figure for `Cc1nn(CC(=O)NC(=O)c2ccccc2)c(C)c1[N+](=O)[O-]` is -12.3% (inactive); for `COc1ccc(CC(=O)OC2CCCN(C)C2)cc1` (stereo unspecified) it is 2.07% (inactive).

Take `Cc1c(F)cccc1NC(=O)CSCC(=O)Nc1ccccc1`: the inhibition was -20.1% (inactive). The figure for `Cc1c(F)cccc1NC(=O)CCC(=O)O` is 22.1% (inactive); for `O=C(CCCCC(=O)Nc1ccc(F)cc1)Nc1ccc(F)cc1` it is -8.93% (inactive). The figure for `CCCCCC1NC(=O)NC1CCCCCC(=O)O` (stereo unspecified) is 0.19% (inactive); for `CC1NC(=O)NC1CCCCC(=O)O` (stereo unspecified) it is 8.09% (inactive); for `O=C(CCCCCN1C(=O)c2ccccc2C1=O)Nc1ccc(F)cc1` it is 15.1% (inactive). The figure for `COc1ccc(NC(=S)NCCc2ccc(S(N)(=O)=O)cc2)c(OC)c1` is 0.63% (inactive). For the molecule `Cc1ccc(C)c(OCCn2cc(/C=C(\C#N)C(=O)NCC3CCCO3)c3ccccc32)c1` (stereo unspecified), the inhibition is 5.75% (inactive).

With `O=C(COC(=O)Cc1ccc(Cl)cc1)Nc1ccc(OC(F)F)cc1`, the inhibition was -4.03% (inactive).

On to `COc1cc(CN2C(=S)NC(C)(C)CC2(C)O)cc(OC)c1` (stereo unspecified), for which the inhibition is -3.29% (inactive). Take `Cc1cc(C)n(Cc2ccc(C(=O)Nc3cccc(Br)c3)o2)n1`: the inhibition was 26.6% (inactive).

With `O=C(N/N=C/c1coc2ccccc2c1=O)c1cc(Br)c(O)c(Br)c1`, the inhibition was -7.78% (inactive). Under `O=C1C(Cc2ccc(O)cc2)NC(=S)N1c1ccccc1` (stereo unspecified) stands 2.29% (inactive); under `O=C(N/N=C/C1C(c2ccccc2)C1(Cl)Cl)c1cccc(Br)c1` (stereo unspecified), -5.72% (inactive). Regarding `O=C(C[n+]1ccc(C(=O)N/N=C/c2ccc(O)cc2)cc1)c1ccccc1`, the inhibition was 2.67% (inactive). With `C=CCN1C(=O)/C(=C\c2ccc(C)cc2)N=C1SCC(=O)NCCC`, the inhibition was -5.98% (inactive). Under `C/C(=N\NC(=O)c1ccn(C)n1)c1cccc(NC(=O)c2ccncc2)c1` stands 10.3% (inactive); under `COC(=O)C1=C(O)CSC1=Nc1ccc(C)cc1`, -6.3% (inactive). The figure for `CCc1nn2cc(C(=O)c3ccccc3O)cnc2c1-c1ccc(F)cc1` is 14.5% (inactive); for `O/N=C/c1ccc2cccc(O)c2n1` it is 1.88% (inactive); for `O=[N+]([O-])c1ccc(/C=C/c2ccc3cccc(O)c3n2)cc1` it is -0.58% (inactive).

As for `CCOc1ccc(OCCC(=O)NNC(=O)c2ccccc2Cl)cc1`, the inhibition is -2.63% (inactive). As to `CCN(CC)CCNC(=O)c1cc(Sc2nnc(C)s2)nc2ccccc12`, the inhibition is -9.1% (inactive). Under `COc1cc2[nH]c(=O)n(Cc3ccc(C(=O)NCCCN4CCC(C)CC4)cc3)c(=O)c2cc1OC` stands 4.01% (inactive); under `COc1ccc(N(CC(=O)NCc2ccc(Cl)cc2)S(=O)(=O)c2c(C)noc2C)cc1`, 6.25% (inactive).
